A selection: hits, their analogues and other compounds. The true share with any hit is near 3.6%.
Bead autofluor – compound fluorescence in toxin protease inhibitor counterscreen; compound autofluorescence counterscreen, microsphere flow cytometry; hits give high values; fluorescence intensity (test concentration not listed); 3.1% of 360,000 active; AID 624483; in the data active means fluorescence intensity above about 16000; inconclusive means no clear call, values can overlap the other calls
MazEF act – increases E. coli MazEF RNase cleavage of RNA | FAM/BHQ RNA-DNA oligo cleavage fluorescence, 5 h | activation, % at 20 µM | 0.32% of 350,000 active | AID 504720; in the data active means activation above about 50%
Target sequence (P0AE70 whole entry, looked up): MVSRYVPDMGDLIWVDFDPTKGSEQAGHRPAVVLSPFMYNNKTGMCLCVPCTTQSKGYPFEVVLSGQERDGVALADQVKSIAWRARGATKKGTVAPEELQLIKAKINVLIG
Anthrax LF prot – blocks Bacillus anthracis lethal factor protease. P15917. multiplex microsphere protease cleavage assay, LF. inhibition, % at 10 µM. 0.12% of 360,000 active
BoNT A protease – blocks Botulinum neurotoxin A light chain protease; 0.17% of 360,000 active; AID 588499; multiplex microsphere protease substrate cleavage, flow cytometry; inhibition, % at 10 µM
BoNT F protease – inhibitors of Botulinum neurotoxin F light chain protease; AID 588497; Multiplex microsphere protease cleavage assay, flow cytometry; 0.22% of 360,000 active; inhibition, % at 10 µM; in the data active means inhibition above about 35%, passing the limit was not always enough; inconclusive means no clear call, values can overlap the other calls
Each line names hits and unclear results; the compound was inactive in the other large screens. Unless noted, no stated cut-off is given here; in the data, active means inhibition above about 30%; inconclusive means no clear call, values can overlap the other calls; inactive means below that.

COC(=O)c1ccc2c(=O)n(NC(C)=O)c(=S)[nH]c2c1	Bead autofluor 23622
Cc1csc(NC(=O)C2CCCN2C(=O)Oc2ccccc2)n1 (configuration not stated)	Bead autofluor 22986
N#CCCSc1ncnc2c1oc1ccccc12	Bead autofluor 18891
CN1CCN(c2ccc([N+](=O)[O-])cc2C(=O)c2ccc(Br)cc2)CC1	Bead autofluor 23704
COCCn1c(SCC(=O)Nc2cccc(C(=O)OC)c2)nc2ccccc2c1=O	Bead autofluor 16194
O=c1c2c3c(sc2n(CCN2CCCCC2)c(=O)n1Cc1ccco1)CCCCC3	Bead autofluor 27290, BoNT A protease inconclusive
CC1(C)CC(=NOC(=O)c2ccccc2)CC(C)(C)N1	Bead autofluor 19903
Cc1nc(C(C)NC(=O)c2cc(COc3ccc(C)c(C)c3)on2)c(C)s1 (configuration not stated)	none
O=[N+]([O-])c1cccc(S(=O)(=O)N2CCCCC2c2cccnc2)c1 (configuration not stated)	none
O=[N+]([O-])c1nn(-c2cccc(Cl)c2)n(O)c1=NCc1cccnc1	BoNT F protease 35
Cc1ccc(NC(=O)C2CSC3(C)CCC(=O)N23)cc1S(=O)(=O)N1CCCCCC1 (configuration not stated)	none
CCc1ccc(N(CC(=O)N2CCCC2)S(C)(=O)=O)cc1	none
CC(NCc1cc(Br)ccc1OCC(N)=O)C12CC3CC(CC(C3)C1)C2 (configuration not stated)	Bead autofluor 21485, BoNT F protease inconclusive
COc1cc2c(cc1OC)C(c1ccc3c(c1)Cc1ccccc1-3)OC(=O)C2 (configuration not stated)	none (no result: MazEF act)
COc1ccc(-c2nc(N)nc(C(F)(F)F)c2-c2csc(C)n2)c(O)c1	none
COc1ccc(NC(=O)C(C)NS(=O)(=O)c2ccc(NC(C)=O)cc2)cc1Cl (configuration not stated)	Bead autofluor 23479
Cc1ccc(NC(=O)NCc2ccc3[nH]c(C)cc3c2)cc1	none
Cc1ccc(C(=O)c2cc([N+](=O)[O-])ccc2N2CCN(C)CC2)cc1	none
O=S(=O)(c1cccs1)n1cccn1	none
CCCS(=O)(=O)N1CCN(C(=O)c2cccc(OC)c2)CC1	none
CC(C)NCC(O)COc1cccc2ccccc12 (configuration not stated)	none (no result: Bead autofluor, Anthrax LF prot, BoNT F protease)
COc1cccc(C2NC(=O)c3ccccc3O2)c1OC (configuration not stated)	Bead autofluor 18893, BoNT A protease inconclusive
CCc1c(C)sc(NC(=O)c2ccco2)c1C(=O)N1CCOCC1	none
CN(C)C(=O)C[n+]1cccc(/C=N/O)c1	none
COC(=O)c1ccc(CSc2ccccc2NC(=S)Nc2cccc(C(F)(F)F)c2)o1	none
O=C(Nc1nccs1)C1CC=CCC1 (configuration not stated)	none
CCN(CC)CCN(Cc1cc2cc3c(cc2[nH]c1=O)OCCO3)C(=O)NC1CCCCC1	none
Cc1ccc(OCc2ccc(C(=O)Nc3cc(C)on3)o2)c([N+](=O)[O-])c1	Bead autofluor inconclusive
Cc1cc(C(F)(F)F)c(C#N)c(SCC(=O)Nc2nc3ccccc3s2)n1	none
Cn1c(SCC(=O)n2c3c(c4ccccc42)CCCC3)nnc1-c1ccccc1	Bead autofluor 22437
CCOC(=O)c1c(NC(=O)C2COc3ccccc3O2)sc2c1CC(C)(C)NC2(C)C (configuration not stated)	none
O=C(NCc1ccco1)c1cc2n(n1)C(C(F)(F)F)CC(c1ccc(Cl)c(Cl)c1)N2 (configuration not stated)	Bead autofluor 17695
CCn1c(CSc2nc3ccccc3s2)n[nH]c1=S	Bead autofluor 20748
CCn1c(SCc2nc3ccccc3[nH]2)nnc1-c1ccccc1OC	none
CCOc1ccc(-c2noc(CCC(N)=O)n2)cc1OCC	Bead autofluor 21943
CCn1c(SCC(=O)c2ccccc2)nc2ccccc2c1=O	none
COC(=O)c1cccnc1-n1c(=O)c2cccnc2n(Cc2ccc(Cl)cc2)c1=O	Bead autofluor 22186
Cc1ccc(C)c(NC(=O)C2CC(Cl)=CCC2C(=O)O)c1 (configuration not stated)	none
O=C(NCc1ccncc1)[C@@H]1CCCN1C(=O)[C@@H]1CCCN1C(=O)c1ccccc1Cl	none (no result: MazEF act)
CN(Cc1ccccc1)C(=O)CSc1nc2ccccc2c(=O)n1Cc1ccco1	none
CCOc1ccc(NC(=O)NCCCSC2CCCCC2)cc1	Bead autofluor 22514
Cc1ccc(C(=O)O/N=C(\N)c2cccc([N+](=O)[O-])c2)cc1	Bead autofluor 19951
Cc1ccc(NC(=O)c2cccc(S(=O)(=O)N3CCCC3)c2)nc1	none
N#Cc1cccc(NC(=O)COc2ccc(-n3ccnc3)cc2)c1	Bead autofluor 23571
CCN1C(=O)/C(=C/C=C2/Sc3ccc4ccccc4c3N2CCO)SC1=S	Anthrax LF prot 52, BoNT A protease 63, BoNT F protease 36
COc1cc(NC(=O)C2CCCN(c3ncccn3)C2)cc(OC)c1 (configuration not stated)	none
CSc1c(C#N)c(N)c(C#N)c2c1COC(C)(C)C2	Bead autofluor 21535
CN(C)c1nc(OCCOC(=O)COc2ccc(Cl)cc2Cl)nc(N(C)C)n1	Bead autofluor 21324
Clc1ccc(-c2nnc3c4ccccc4nc(N4CCOCC4)n23)cc1Cl	Bead autofluor 21865, BoNT A protease inconclusive
Cn1c(-c2ccccc2)cc(=NNS(C)(=O)=O)c2cc(S(=O)(=O)O)ccc21	none
C[C@@H]1CN([C@@H](C)CO)C(=O)CCCn2nncc2CO[C@H]1CN(C)Cc1ccccc1C(F)(F)F	none
CC1(C)CC2(CCCN(CC(O)(c3ccccc3)c3ccccc3)C2)CCO1 (configuration not stated)	none
Cc1ccc(NC(=O)c2cc(-c3ccc(F)cc3)on2)cc1C	none
Cc1ccc(Cl)cc1NC(=O)CCS(=O)(=O)c1cccc2nonc12	none
COc1ccc(NC(=S)NCc2ccccc2Cl)c(OC)c1	none
Cc1ccc(CN(C(=O)c2cc3ccccc3oc2=O)C2CCS(=O)(=O)C2)cc1 (configuration not stated)	Bead autofluor 21783
COc1ccccc1NC(=O)CN(C)S(=O)(=O)c1cc(C)ccc1OC	Bead autofluor 16552
Cc1ccccc1-c1cc2nc(C)c(C)c(=O)n2[nH]1	none
COc1ccccc1N1CCN(C(=O)CCn2c(=O)[nH]c3ccccc3c2=O)CC1	Bead autofluor 22600, BoNT A protease inconclusive
O=S(=O)(Nc1ccc2c(c1)OCO2)c1ccccc1	Bead autofluor 23731, BoNT A protease inconclusive
Cn1c(=O)c2c(nc(NCc3ccc4c(c3)OCO4)n2Cc2ccccc2)n(C)c1=O	none
CCOC(=O)c1cc(NC(=O)C2C3CCC(O3)C2C(=O)O)cc(C(=O)OCC)c1 (configuration not stated)	Bead autofluor 23079
CC(C)Cn1nnc2c(=O)oc3ccccc3c21	Bead autofluor 24285, BoNT A protease inconclusive
O=C(O)c1cc[c]([Hg][Cl])cc1	BoNT A protease 60.3
COc1ccc(Nc2nc3cc(C)ccc3cc2C#N)cc1	none

Assay outcomes (PubChem BioAssay)
